Laboratory results from PubChem BioAssay (NCATS).
Records with an inconclusive call do not appear. Values without a mark were called inactive. Active and inactive are the calls of the source. Calls come from the whole dose curve; as a rule, active = well fitted cell-killing curve with a large enough effect; inconclusive = small, poorly fitted or top-dose-only effect; inactive = no such curve, though single readings can be large or run the other way.

assay: qHTS of pediatric cancer cell lines to identify multiple opportunities for drug repurposing: Primary screen for Rh30 cells (AID 1347107); settings: Rh30 rhabdomyosarcoma viability, CellTiter-Glo luminescence, 48 h; series mostly up to 46 µM; activity change, negative = cytotoxic: at the top concentration; note: nearly all actives have a fitted effect of over 75% in size; for activity change, negative = cytotoxic: % is set by controls: 0 for no effect and ±100 for the full control effect
Outline: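 Cells (500-1,000/well) in growth media were settled 5 h at 37 degrees C, then given compounds for 48 h. Viability was read as CellTiter-Glo luminescence. Primary runs used MIPE at 11 points (0.78 nM-46 µM) and NPC at 8 points (0.59 nM-46 µM); follow-ups used 11 points.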
Potency is the fitted concentration of half-maximal effect.

| Compound | activity change, negative = cytotoxic [%] | Potency |
| --- | --- | --- |
| Cc1cc(C(=O)NOCCO)c(Nc2ccc(I)cc2F)n(C)c1=O | 6.15 | – |
| c1ccc2c(Oc3nc(Nc4ccc(N5CCOCC5)cc4)c4ncn(C5CCCCC5)c4n3)cccc2c1 | 13.1 | – |
| CNC(=O)Nc1ccc(-c2nc(N3CC4CCC(C3)O4)c3cnn(C4CCC5(CC4)OCCO5)c3n2)cc1 | – | 11.8 µM (active) |
| CC(C)c1cc(C(C)C)c(CC(=O)NS(=O)(=O)Oc2c(C(C)C)cccc2C(C)C)c(C(C)C)c1 | -19.1 | – |
| O=[N+]([O-])c1cn2c(n1)OC[C@@H](OCc1ccc(OC(F)(F)F)cc1)C2 | -3.49 | – |
| Nc1cccc2c1C(=O)N(C1CCC(=O)NC1=O)C2=O (configuration not stated) | 2.36 | – |
| COc1cc(C(C)C)c(Oc2cnc(NC(CO)CO)nc2N)cc1I | 2.66 | – |
| N#CC(=C(N)Sc1ccc(N)cc1)c1ccccc1C(F)(F)F | -5.31 | – |
| CC1=C(C(=O)Nc2cc3cn[nH]c3cc2F)C(c2ccc(Cl)cc2F)N=C(c2ccnc(Cl)c2)N1 (configuration not stated) | 4.47 | – |
| Cc1coc2c1C(=O)C(=O)c1c-2ccc2c(C)cccc12 | -2.82 | – |
| CC(C)n1cnc2c(NCCc3ccc(O)cc3)nc(-c3csc4ccccc34)nc21 | – | 18.7 µM (active) |
| C=CCNc1c(O)cc2c(O)c1C[C@@H](C)C[C@H](OC)[C@@H](O)[C@@H](C)C=C(C)[C@H](OC(N)=O)[C@@H](OC)C=CC=C(C)C(=O)N2 | -18.9 | – |
| COc1cc2c(cc1O)CCC1C2CC[C@@]2(C)C1CC[C@@H]2O (some centres not stated) | 4.02 | – |
| COc1cc2ncnc(Nc3cccc(Br)c3)c2cc1OC | -8.31 | – |
| COc1cc(OC)c(C=CS(=O)(=O)Cc2ccc(OC)c(NCC(=O)O)c2)c(OC)c1 | -2.21 | – |
| C[C@H](NC(=O)C(C#N)=Cc1cccc(Br)n1)c1ccccc1 | – | 23.5 µM (active) |
| C[C@@H](Cc1cc2c(c(C(N)=O)c1)N(CCCO)CC2)NCCOc1ccccc1OCC(F)(F)F | 12.7 | – |
| Cn1cc(-c2cnn3c(N)c(Br)c([C@H]4CCCNC4)nc23)cn1 | -24.8 | – |
| COC(=O)C1C2CC3c4[nH]c5cc(OC)ccc5c4CCN3CC2CC(OC(=O)c2cc(OC)c(OC)c(OC)c2)C1OC (configuration not stated) | -2.89 | – |
| CCCCCN=C(N)NN=Cc1c[nH]c2ccc(OC)cc12 | 1.35 | – |
| C=CC[C@@H]1C=C(C)C[C@H](C)C[C@H](OC)[C@H]2O[C@@](O)(C(=O)C(=O)N3CCCC[C@H]3C(=O)O[C@H](C(C)=C[C@@H]3CC[C@H](O)[C@H](OC)C3)[C@@H](C)[C@@H](O)CC1=O)[C@@H](C)C[C@@H]2OC | 6.29 | – |
| CCOC(=O)N1CCN([N+]([O-])=NOc2ccc([N+](=O)[O-])cc2[N+](=O)[O-])CC1 | -4.21 | – |

assay: qHTS of pediatric cancer cell lines to identify multiple opportunities for drug repurposing: Primary screen for Rh41 cells (AID 1347108); settings: Rh41 rhabdomyosarcoma viability, CellTiter-Glo luminescence, 48 h; series mostly up to 46 µM; activity change, negative = cytotoxic: at the top concentration; note: nearly all actives have a fitted effect of over 70% in size;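 for activity change, negative = cytotoxic: luminescence drop marks cytotoxic hits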
Outline: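 Primary screen of approved and investigational compounds on cells in growth media at 37 degrees C, 5% CO2. MIPE set at 11-point and NPC set at 8-point dilutions; viability scored by ATP-based luminescence at 48 hours.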

| Compound | Potency | activity change, negative = cytotoxic [%] |
| --- | --- | --- |
| COc1ccc([C@@H]2CNC(=O)C2)cc1OC1CCCC1 | 3.72 µM (active) | – |
| Cc1cc(C(=O)NOCCO)c(Nc2ccc(I)cc2F)n(C)c1=O | – | 8.24 |
| c1ccc2c(Oc3nc(Nc4ccc(N5CCOCC5)cc4)c4ncn(C5CCCCC5)c4n3)cccc2c1 | – | 0.209 |
| CNC(=O)Nc1ccc(-c2nc(N3CC4CCC(C3)O4)c3cnn(C4CCC5(CC4)OCCO5)c3n2)cc1 | 0.0418 µM (active) | – |
| Cc1ccc(-n2[nH]c(C)c(N=Nc3cccc(-c4cccc(C(=O)O)c4)c3O)c2=O)cc1C | 18.7 µM (active) | – |
| Cc1coc2c1C(=O)C(=O)c1c-2ccc2c(C)cccc12 | – | -15.2 |
| CC(C)n1cnc2c(NCCc3ccc(O)cc3)nc(-c3csc4ccccc34)nc21 | 11.8 µM (active) | – |
| CS(=O)(=O)N1CCc2c(-c3cnc(N)nc3)nc(N3CCOCC3)nc21 | 0.833 µM (active) | – |
| C=CCNc1c(O)cc2c(O)c1C[C@@H](C)C[C@H](OC)[C@@H](O)[C@@H](C)C=C(C)[C@H](OC(N)=O)[C@@H](OC)C=CC=C(C)C(=O)N2 | 2.35 µM (active) | – |
| C[C@H](NC(=O)C(C#N)=Cc1cccc(Br)n1)c1ccccc1 | 23.5 µM (active) | – |
| CN(CC(=O)N(Cc1ccc(C2CCCCC2)cc1)c1ccc(C(=O)O)c(O)c1)S(=O)(=O)c1c(F)c(F)c(F)c(F)c1F | 23.5 µM (active) | – |
| C[C@@H](Cc1cc2c(c(C(N)=O)c1)N(CCCO)CC2)NCCOc1ccccc1OCC(F)(F)F | – | 2.56 |
| CCc1c(O)cc(O)c(C(=O)c2ccc(OCCN3CCOCC3)c(OC)c2)c1CC(=O)N(CCOC)CCOC | 1.18 µM (active) | – |
| Cn1cc(-c2cnn3c(N)c(Br)c([C@H]4CCCNC4)nc23)cn1 | 2.35 µM (active) | – |
| C=CC(=O)Nc1cc(NC(=O)c2ccc(C)c(NC(=O)c3ccno3)c2)cc(C(F)(F)F)c1 | 20.9 µM (active) | – |
| N#Cc1c(C2CCNCC2)cc(-c2c(O)cccc2OCC2CC2)nc1N | 14.8 µM (active) | – |
| C#C[C@]1(O)CC[C@@H]2[C@@H]3CCc4cc(O)ccc4[C@H]3CC[C@@]21C | 23.5 µM (active) | – |
| CCNC(=O)Nc1ccc(-c2nc3c(c(N4CCOC[C@H]4C)n2)CCN(C2COC2)C3)cc1 | 1.48 µM (active) | – |
| CCOC(=O)N1CCN([N+]([O-])=NOc2ccc([N+](=O)[O-])cc2[N+](=O)[O-])CC1 | 4.18 µM (active) | – |
| NS(=O)(=O)OC[C@@H]1C[C@@H](n2ccc3c(N[C@H]4CCc5ccccc54)ncnc32)C[C@H]1O | 1.87 µM (active) | – |
